# Test results taken from PubChem BioAssay AID1273 (Columbia University Molecular Screening Center, 2008).
# The campaign covered roughly 130,000 compounds. About 1,200 (0.92%) were called active.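 How the source made its calls: active means inhibition above the mean plus 3 SD, with well images judged a real hit on visual review (cut at about 60% in these data, passing the limit was not always enough); inconclusive means inhibition over the cutoff but images rejected on review; inactive means inhibition not above the cutoff.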 Shown is part of a subset that was picked to be rich in actives.
# Test: inhibitors of insulin promoter-driven GFP, primary screen, imaging, TRM-6 cells (human fetal islet line), eGFP reporter, cell count (AID 1273;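 on normalized cell count: cells exposed to compound for 48 h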)
# Conditions: at 2 µM, reporter expression induced with tamoxifen; inhibition: stronger effect = higher value; normalized cell count: measured here: cell count, toxicity
SMILES,inhibition,normalized cell count [%]
CCOC(=O)c1nnn(-c2nonc2-n2cccc2)c1CN1CCC(C(=O)OCC)CC1,13.9% (inactive),99.3
Cc1nc([N+](=O)[O-])c(NCCCO)n1Cc1ccccc1,50% (inactive),125
CN(C)/C=C(/C(=O)c1ccc(F)cc1)S(=O)(=O)c1ccc(F)cc1,50% (inactive),124
O=C(C1CCCO1)N1CCN(C(=S)NC2CC2)CC1 (stereo unspecified),-29.4% (inactive),80.6
COc1cccc(NC(=O)c2ccc(Cn3cc([N+](=O)[O-])cn3)o2)c1,-11.1% (inactive),79.5
CCCCNC(=O)N1CCN(S(C)(=O)=O)CC1,-42.9% (inactive),86.1
COC(=O)c1ccc(Cc2ccccc2)o1,92.9% (active),83.1
NC(=S)N/N=C/c1ccc([N+](=O)[O-])cc1,-36.4% (inactive),109
COC(=O)c1nc(NC(=O)c2ccc(F)cc2)n[nH]1,28.6% (inactive),129
C/C(=N\NC(=O)C(N)=O)c1ccc2c(c1)OCCO2,-41.2% (inactive),156
Cc1nc2ccccc2c(-c2ccccc2)c1C(=O)c1ccccc1,27.5% (inactive),64.5
COc1ccccc1NC(=O)CC(NCCN(C)C)C(=O)O (stereo unspecified),72.4% (active),43
Cc1cccc(NC(=O)CN2C(=O)c3ccccc3C2=O)c1C,-28.6% (inactive),79
C=CCC1(CC=C)CCCN1C(=O)CC1C(=O)NCCN1Cc1ccccc1OC (stereo unspecified),20% (inactive),91.1
N/C(=N\OC(=O)Cc1ccccc1[N+](=O)[O-])c1ccc(Br)cc1,7.69% (inactive),129
c1ccc(C2=Nc3cccc4cccc(c34)N2)cc1,-73.5% (inactive),133
Cc1nc(NC(=O)CN(C)S(=O)(=O)c2ccc(Cl)cc2)sc1C,80% (active),67.9
Cc1ccc(S(=O)(=O)Cc2cc(-c3ccc(Cl)cc3)no2)cc1,25% (inactive),128
O=c1c([N+](=O)[O-])cccn1Cc1ccc(F)cc1Cl,73.3% (active),83.1
Cc1ccc(-n2cc(CN(C)Cc3nccn3C)c(-c3cccc(C)c3)n2)cc1,41.7% (inactive),124
Cc1ccc(S(=O)(=O)NC(=O)COc2ccccc2C)cc1,81.2% (active),150
Cc1cnc(NC(=O)C2CCCC2)s1,20.5% (inactive),280

SMILES,inhibition,normalized cell count [%]
S=C(Nc1ccc2c(c1)OCO2)N1CCCC1,-79% (inactive),73.4
CC(=O)c1ccc(NC(=O)C(C)NCc2ccc(Cl)cc2)cc1 (stereo unspecified),-189% (inactive),58.5
OC(c1nnc(-c2ccccc2)o1)c1cccs1 (stereo unspecified),75% (active),106
O=C(COc1cccc2ccccc12)Nc1cc(S(=O)(=O)N2CCOCC2)ccc1N1CCOCC1,11.1% (inactive),67.5
CCC(=O)c1ccc(OCC(O)Cn2nc(C)c(C(C)=O)c2C)cc1 (stereo unspecified),20% (inactive),57.4
CCN1CCN(c2ccc([N+](=O)[O-])cc2C(=O)c2ccc(Cl)cc2)CC1,-83.3% (inactive),81.5
O=C(CCN1C(=O)c2ccncc2C1=O)Nc1cc(F)ccc1F,25% (inactive),92
O=C(CSc1nnnn1-c1ccc2c(c1)CCC2)Nc1ccc2c(c1)OCCO2,28.6% (inactive),88.2
O=c1c([N+](=O)[O-])cc(C(F)(F)F)cn1Cc1cccc(Cl)c1,-10.7% (inactive),66.7
COC(=O)Cn1c(=NC(=O)c2cc(OC)c(OC)c(OC)c2)sc2cc(OC)ccc21,-14.3% (inactive),101
O=[N+]([O-])c1ccc(N2CCN(c3ccc(O)cc3)CC2)c(Cl)c1,86.7% (active),135
Cc1cccc(Cn2c(N3CCN(c4ccccc4)CC3)nc3c2c(=O)n(C)c(=O)n3C)c1,-28.1% (inactive),82.7
CCOC(=O)c1nnn(-c2nonc2-n2cccc2)c1CN1CCOCC1,13.9% (inactive),62.1
CCCN(CC(=O)Nc1ccccc1C)C(=O)c1cc(=O)[nH]c2ccccc12,-38.5% (inactive),49.2
CC(/C=N/NC(=O)c1ccncc1)=C\c1ccco1,23.1% (inactive),115
CC(NC(=S)NC1CCCCC1)C(c1ccccc1)N1CCOCC1 (stereo unspecified),-38.9% (inactive),111
COCc1cc(C(C)=O)ccc1OC,30.8% (inactive),97.5
O=C(CSc1nnnn1C1CCCC1)Nc1ccc2c(c1)OCCO2,73.3% (active),70.4
Cc1nn(-c2ccc([N+](=O)[O-])cc2)c(N)c1-c1ccccc1,25% (inactive),95.4
COc1cccc(NC(=O)CS(=O)(=O)c2cn(CC(=O)N3CCOCC3)c3ccccc23)c1,-16.7% (inactive),88.8
Cc1cccc(C)c1NC(=S)N(Cc1cccnc1)Cc1ccccc1Cl,-60% (inactive),73.3
